Data reported in the supplement of paper PMC7411054.

How the values were obtained:
Experiment in all cases: phenotypically active (imaging signature differs from DMSO and reproducible) at any of 0.3-9 uM (binary (1 = active, 0 = inactive)); higher = active
Settings in all cases: treatment time: 24 h
A549-ACTB-RAB5A = test system: A549-ACTB-RAB5A
Procedure, shortened: (§1)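 The reporter lines, fifteen in total and built by gene editing in A549, HepG2 and WPMY1 cells, used BFP for segmentation alongside GFP and RFP/FusionRed markers. Each was treated at 0.3, 1, 3 or 9 µM for 24 h in four wells and then imaged live, with live-cell features normalised to solvent control wells. Deviation meant ≥3 of 4 wells beyond the 95th percentile of control Euclidean distances; reproducibility meant a median replicate Pearson correlation above the 95th percentile of non-replicates. Only conditions meeting both were scored as phenotypically active.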

A549-CANX-COX4 = test system: A549-CANX-COX4
Procedure, shortened: as §1

A549-GM130-SQSTM1 = test system: A549-GM130-SQSTM1
Procedure, shortened: as §1

A549-TP53BP1-CLTA = test system: A549-TP53BP1-CLTA
Procedure, shortened: as §1

A549-TUBA1B-RELA = test system: A549-TUBA1B-RELA
Procedure, shortened: as §1

HepG2-ACTB-RAB5A = test system: HepG2-ACTB-RAB5A
Procedure, shortened: as §1

HepG2-CANX-COX4 = test system: HepG2-CANX-COX4
Procedure, shortened: as §1

HepG2-GM130-SQSTM1 = test system: HepG2-GM130-SQSTM1
Procedure, shortened: as §1

HepG2-TP53BP1-CLTA = test system: HepG2-TP53BP1-CLTA
Procedure, shortened: as §1

HepG2-TUBA1B-RELA = test system: HepG2-TUBA1B-RELA
Procedure, shortened: as §1

WPMY1-ACTB-RAB5A = test system: WPMY1-ACTB-RAB5A
Procedure, shortened: as §1

WPMY1-CANX-COX4 = test system: WPMY1-CANX-COX4
Procedure, shortened: as §1

WPMY1-GM130-SQSTM1 = test system: WPMY1-GM130-SQSTM1
Procedure, shortened: as §1

WPMY1-TP53BP1-CLTA = test system: WPMY1-TP53BP1-CLTA
Procedure, shortened: as §1

WPMY1-TUBA1B-RELA = test system: WPMY1-TUBA1B-RELA
Procedure, shortened: as §1

Measured: phenotypically active

COc1cc2c(cc1OC)CC(=O)N(CCCN(C)C[C@H]1Cc3cc(OC)c(OC)cc31)CC2 [ivabridine]
inactive: A549-ACTB-RAB5A 0 | A549-CANX-COX4 0 | A549-GM130-SQSTM1 0 | A549-TP53BP1-CLTA 0 | A549-TUBA1B-RELA 0 | HepG2-ACTB-RAB5A 0 | HepG2-CANX-COX4 0 | HepG2-GM130-SQSTM1 0 | HepG2-TP53BP1-CLTA 0 | HepG2-TUBA1B-RELA 0 | WPMY1-ACTB-RAB5A 0 | WPMY1-CANX-COX4 0 | WPMY1-GM130-SQSTM1 0 | WPMY1-TP53BP1-CLTA 0 | WPMY1-TUBA1B-RELA 0

CN1CC[C@]23c4ccccc4N[C@H]1[C@]21CCN(C)[C@H]3Nc2ccccc21 [Calycanthine]
inactive: A549-ACTB-RAB5A 0 | A549-CANX-COX4 0 | A549-GM130-SQSTM1 0 | A549-TP53BP1-CLTA 0 | A549-TUBA1B-RELA 0 | HepG2-ACTB-RAB5A 0 | HepG2-CANX-COX4 0 | HepG2-GM130-SQSTM1 0 | HepG2-TP53BP1-CLTA 0 | HepG2-TUBA1B-RELA 0 | WPMY1-ACTB-RAB5A 0 | WPMY1-CANX-COX4 0 | WPMY1-GM130-SQSTM1 0 | WPMY1-TP53BP1-CLTA 0 | WPMY1-TUBA1B-RELA 0

CCN(CC)C(C)CN1c2ccccc2Sc2ccccc21 (stereo not given) [profenamine]
inactive: A549-ACTB-RAB5A 0 | A549-CANX-COX4 0 | A549-GM130-SQSTM1 0 | A549-TP53BP1-CLTA 0 | A549-TUBA1B-RELA 0 | HepG2-ACTB-RAB5A 0 | HepG2-CANX-COX4 0 | HepG2-GM130-SQSTM1 0 | HepG2-TP53BP1-CLTA 0 | HepG2-TUBA1B-RELA 0 | WPMY1-ACTB-RAB5A 0 | WPMY1-CANX-COX4 0 | WPMY1-GM130-SQSTM1 0 | WPMY1-TP53BP1-CLTA 0 | WPMY1-TUBA1B-RELA 0

O=C(O)C(CO)c1ccccc1 (stereo not given) [Tropic acid]
inactive: A549-ACTB-RAB5A 0 | A549-CANX-COX4 0 | A549-GM130-SQSTM1 0 | A549-TP53BP1-CLTA 0 | A549-TUBA1B-RELA 0 | HepG2-ACTB-RAB5A 0 | HepG2-CANX-COX4 0 | HepG2-GM130-SQSTM1 0 | HepG2-TP53BP1-CLTA 0 | HepG2-TUBA1B-RELA 0 | WPMY1-ACTB-RAB5A 0 | WPMY1-CANX-COX4 0 | WPMY1-GM130-SQSTM1 0 | WPMY1-TP53BP1-CLTA 0 | WPMY1-TUBA1B-RELA 0

CCCCC1=NC2(CCCC2)C(=O)N1Cc1ccc(-c2ccccc2-c2nnn[nH]2)cc1 [irbesartan]
inactive: A549-ACTB-RAB5A 0 | A549-CANX-COX4 0 | A549-GM130-SQSTM1 0 | A549-TP53BP1-CLTA 0 | A549-TUBA1B-RELA 0 | HepG2-ACTB-RAB5A 0 | HepG2-CANX-COX4 0 | HepG2-GM130-SQSTM1 0 | HepG2-TP53BP1-CLTA 0 | HepG2-TUBA1B-RELA 0 | WPMY1-ACTB-RAB5A 0 | WPMY1-CANX-COX4 0 | WPMY1-GM130-SQSTM1 0 | WPMY1-TP53BP1-CLTA 0 | WPMY1-TUBA1B-RELA 0

NS(=O)(=O)c1cc2c(cc1Cl)N=CNS2(=O)=O [chlorothiazide]
inactive: A549-ACTB-RAB5A 0 | A549-CANX-COX4 0 | A549-GM130-SQSTM1 0 | A549-TP53BP1-CLTA 0 | A549-TUBA1B-RELA 0 | HepG2-ACTB-RAB5A 0 | HepG2-CANX-COX4 0 | HepG2-GM130-SQSTM1 0 | HepG2-TP53BP1-CLTA 0 | HepG2-TUBA1B-RELA 0 | WPMY1-ACTB-RAB5A 0 | WPMY1-CANX-COX4 0 | WPMY1-GM130-SQSTM1 0 | WPMY1-TP53BP1-CLTA 0 | WPMY1-TUBA1B-RELA 0

Clc1cccc(Nc2nnc(-c3ccccc3)c3ccccc23)c1
inactive: A549-ACTB-RAB5A 0 | A549-CANX-COX4 0 | A549-GM130-SQSTM1 0 | A549-TP53BP1-CLTA 0 | A549-TUBA1B-RELA 0 | HepG2-ACTB-RAB5A 0 | HepG2-CANX-COX4 0 | HepG2-GM130-SQSTM1 0 | HepG2-TP53BP1-CLTA 0 | HepG2-TUBA1B-RELA 0 | WPMY1-ACTB-RAB5A 0 | WPMY1-CANX-COX4 0 | WPMY1-GM130-SQSTM1 0 | WPMY1-TP53BP1-CLTA 0 | WPMY1-TUBA1B-RELA 0

CC(C)c1ccc(CC(=O)N2CCC[C@@H](c3cccc(OC(C)(C)C(=O)O)c3)C2)cc1
inactive: A549-ACTB-RAB5A 0 | A549-CANX-COX4 0 | A549-GM130-SQSTM1 0 | A549-TP53BP1-CLTA 0 | A549-TUBA1B-RELA 0 | HepG2-ACTB-RAB5A 0 | HepG2-CANX-COX4 0 | HepG2-GM130-SQSTM1 0 | HepG2-TP53BP1-CLTA 0 | HepG2-TUBA1B-RELA 0 | WPMY1-ACTB-RAB5A 0 | WPMY1-CANX-COX4 0 | WPMY1-GM130-SQSTM1 0 | WPMY1-TP53BP1-CLTA 0 | WPMY1-TUBA1B-RELA 0

COc1c(O[C@@H]2O[C@H](CO)[C@@H](O)[C@H](O)[C@H]2O)cc2c(c1OC)-c1ccc(SC)c(=O)cc1[C@@H](NC(C)=O)CC2 [Thiocolchicoside]
inactive: A549-ACTB-RAB5A 0 | A549-CANX-COX4 0 | A549-GM130-SQSTM1 0 | A549-TP53BP1-CLTA 0 | A549-TUBA1B-RELA 0 | HepG2-ACTB-RAB5A 0 | HepG2-CANX-COX4 0 | HepG2-GM130-SQSTM1 0 | HepG2-TP53BP1-CLTA 0 | HepG2-TUBA1B-RELA 0 | WPMY1-ACTB-RAB5A 0 | WPMY1-CANX-COX4 0 | WPMY1-GM130-SQSTM1 0 | WPMY1-TP53BP1-CLTA 0 | WPMY1-TUBA1B-RELA 0

O=C(Cn1ccnc1[N+](=O)[O-])NCc1ccccc1 [benznidazole]
inactive: A549-ACTB-RAB5A 0 | A549-CANX-COX4 0 | A549-GM130-SQSTM1 0 | A549-TP53BP1-CLTA 0 | A549-TUBA1B-RELA 0 | HepG2-ACTB-RAB5A 0 | HepG2-CANX-COX4 0 | HepG2-GM130-SQSTM1 0 | HepG2-TP53BP1-CLTA 0 | HepG2-TUBA1B-RELA 0 | WPMY1-ACTB-RAB5A 0 | WPMY1-CANX-COX4 0 | WPMY1-GM130-SQSTM1 0 | WPMY1-TP53BP1-CLTA 0 | WPMY1-TUBA1B-RELA 0

Nc1cc(-c2ccncc2)c[nH]c1=O [amrinone]
inactive: A549-ACTB-RAB5A 0 | A549-CANX-COX4 0 | A549-GM130-SQSTM1 0 | A549-TP53BP1-CLTA 0 | A549-TUBA1B-RELA 0 | HepG2-ACTB-RAB5A 0 | HepG2-CANX-COX4 0 | HepG2-GM130-SQSTM1 0 | HepG2-TP53BP1-CLTA 0 | HepG2-TUBA1B-RELA 0 | WPMY1-ACTB-RAB5A 0 | WPMY1-CANX-COX4 0 | WPMY1-GM130-SQSTM1 0 | WPMY1-TP53BP1-CLTA 0 | WPMY1-TUBA1B-RELA 0

CS(=O)(=O)OCCCCOS(C)(=O)=O [busulfan]
inactive: A549-ACTB-RAB5A 0 | A549-CANX-COX4 0 | A549-GM130-SQSTM1 0 | A549-TP53BP1-CLTA 0 | A549-TUBA1B-RELA 0 | HepG2-ACTB-RAB5A 0 | HepG2-CANX-COX4 0 | HepG2-GM130-SQSTM1 0 | HepG2-TP53BP1-CLTA 0 | HepG2-TUBA1B-RELA 0 | WPMY1-ACTB-RAB5A 0 | WPMY1-CANX-COX4 0 | WPMY1-GM130-SQSTM1 0 | WPMY1-TP53BP1-CLTA 0 | WPMY1-TUBA1B-RELA 0

O=C(O)CCN(O)C(=O)CCCCCCCCC1CC1
inactive: A549-ACTB-RAB5A 0 | A549-CANX-COX4 0 | A549-GM130-SQSTM1 0 | A549-TP53BP1-CLTA 0 | A549-TUBA1B-RELA 0 | HepG2-ACTB-RAB5A 0 | HepG2-CANX-COX4 0 | HepG2-GM130-SQSTM1 0 | HepG2-TP53BP1-CLTA 0 | HepG2-TUBA1B-RELA 0 | WPMY1-ACTB-RAB5A 0 | WPMY1-CANX-COX4 0 | WPMY1-GM130-SQSTM1 0 | WPMY1-TP53BP1-CLTA 0 | WPMY1-TUBA1B-RELA 0

C[N+](C)(C)CC[N+]1(C)Cc2c(Cl)c(Cl)c(Cl)c(Cl)c2C1 [Chlorisondamine diiodide]
inactive: A549-ACTB-RAB5A 0 | A549-CANX-COX4 0 | A549-GM130-SQSTM1 0 | A549-TP53BP1-CLTA 0 | A549-TUBA1B-RELA 0 | HepG2-ACTB-RAB5A 0 | HepG2-CANX-COX4 0 | HepG2-GM130-SQSTM1 0 | HepG2-TP53BP1-CLTA 0 | HepG2-TUBA1B-RELA 0 | WPMY1-ACTB-RAB5A 0 | WPMY1-CANX-COX4 0 | WPMY1-GM130-SQSTM1 0 | WPMY1-TP53BP1-CLTA 0 | WPMY1-TUBA1B-RELA 0
